A selection: hits, their analogues and other compounds. The true share with any hit is near 7.3%.
NPC1 promoter act: activates the NPC1 promoter | Huh7 NPC1 promoter luciferase reporter, 24 h | 320,000 compounds, 2.4% hits | Potency, µM (titrated, usually from 9.22 µM), actives largely listed as activators; further: nearly all actives have a fitted effect of over 60% in size
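Luminescence from an NPC1 promoter-driven luciferase reporter in stably transfected Huh7 cells was measured after 24 h compound treatment at 37 °C, followed by 10 min ambient incubation with luciferase detection reagent.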
KinaseGlo FLuc: blocks Kinase-Glo luciferase, a counter-screen artifact | Kinase-Glo luciferase, ATP luminescence, 8 min | Potency, µM (highest dose often 38.3 µM), actives largely listed as inhibitors | 200,000 compounds, 0.28% hits | AID 1379; further: nearly all actives have a fitted effect of over 60% in size
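Compounds were added to a substrate mix at pH 7.2 (50 mM imidazole, 10 uM ATP, within the enzyme's linear range), followed by Kinase-Glo detection reagent; luminescence was measured after 8 minutes at ambient temperature.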
Rab9 promoter act: activators of Rab9 promoter | Huh7 Rab9 promoter-luciferase reporter, luminescence, 24 h | 320,000 compounds, 2.8% hits | Potency, µM (series often up to 9.22 µM), most hits filed as activators | AID 485297; further: nearly all actives have a fitted effect of over 60% in size
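Luciferase signal after 10 min detection reagent at ambient indicates Rab9 promoter upregulation; stably transfected Huh7 cells were treated 24 h with compound in DMSO at 37 °C, 5% CO2.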
FLuc counter: firefly luciferase modulation, counter-screen for miR-21 project. P08659. purified FLuc, Km substrates, luminescence inhibition. Potency, µM (doses to about 57.5 µM), most hits filed as inhibitors. 360,000 compounds, 6.9% hits. AID 588342; further: nearly all actives have a fitted effect of over 55% in size
Target sequence (P08659 whole entry, looked up): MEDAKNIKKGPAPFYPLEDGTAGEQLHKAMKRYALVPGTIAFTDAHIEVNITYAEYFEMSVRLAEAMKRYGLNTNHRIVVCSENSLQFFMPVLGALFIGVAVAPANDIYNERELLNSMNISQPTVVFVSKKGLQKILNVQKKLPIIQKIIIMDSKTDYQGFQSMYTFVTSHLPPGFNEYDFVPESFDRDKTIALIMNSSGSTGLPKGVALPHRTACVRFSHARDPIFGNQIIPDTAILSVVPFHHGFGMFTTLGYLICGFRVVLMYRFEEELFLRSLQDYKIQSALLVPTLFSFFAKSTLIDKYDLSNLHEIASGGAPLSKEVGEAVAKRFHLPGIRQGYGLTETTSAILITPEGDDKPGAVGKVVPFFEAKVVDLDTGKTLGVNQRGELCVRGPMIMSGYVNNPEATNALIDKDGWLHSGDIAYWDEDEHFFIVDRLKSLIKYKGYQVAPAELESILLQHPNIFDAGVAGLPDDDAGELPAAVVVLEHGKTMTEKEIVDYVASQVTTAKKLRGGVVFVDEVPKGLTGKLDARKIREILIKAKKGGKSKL
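Purified P. pyralis luciferase, 10 nM final, with Km-level 10 uM D-luciferin and 10 uM ATP in 50 mM Tris acetate pH 7.5, 10 mM Mg acetate, 0.01% Tween-20, 0.05% BSA; 6-point qHTS titration about 60 µM downward; luminescence read.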
SMN2 splice up: enhancers of SMN2 splice variant expression. Potency, µM (top dose mostly 46.1 µM), hits mostly activators. AID 1458. 210,000 compounds, 2.8% hits. HEK293 SMN2-luciferase splicing reporter, luminescence, 30-36 h; further: nearly all actives have a fitted effect of over 55% in size
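HEK293 cells carry an SMN2 minigene-luciferase reporter in which exon 7 inclusion puts luciferase in frame. Cells were seeded at 2000 cells/well, attached for 10-12 hours, then exposed to compounds for 30-36 hours at 37C before ONE-Glo luminescence.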
ELG1 genotox: induces genotoxicity in HEK293T cells with luciferase-tagged ELG1 | HEK293T ELG1-luciferase reporter, luminescence, 16 h | Potency, µM (top dose mostly 46 µM), actives largely listed as activators | 330,000 compounds, 1.3% hits | AID 504466; further: nearly all actives have a fitted effect of over 60% in size
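16 hr compound incubation (37 °C, 5% CO2) of HEK293T cells carrying luciferase-tagged ELG1; luciferase then measured by ONE-Glo luminescence after 30 min at RT.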
Of the large screens only hits and unclear results are named; the others gave an inactive call. The call rests on the fitted dose curve; in most records, active means well fitted curve in the direction sought with a large enough effect; inconclusive means small, poorly fitted or top-dose-only effect, or another doubt; inactive means no such curve, though single readings can be large; an effect the other way counts as inactive or inconclusive.

CN(N=Nc1cccc([N+](=O)[O-])c1)c1ccccc1	NPC1 promoter act inconclusive, Rab9 promoter act inconclusive, FLuc counter 9.53µM, ELG1 genotox inconclusive (no result: KinaseGlo FLuc, SMN2 splice up)
COc1ccc(-c2nc(SCC(=O)Nc3ccc4c(c3)OCCO4)c(-c3ccc(F)cc3)[nH]2)cc1OC	FLuc counter 6.7µM (no result: NPC1 promoter act, KinaseGlo FLuc, Rab9 promoter act, ELG1 genotox)
Cc1ccc(C(=O)Nc2cc(-c3nc4ncccc4o3)ccc2C)c(C)c1	none (no result: NPC1 promoter act, KinaseGlo FLuc, Rab9 promoter act, ELG1 genotox)
Cc1cccc(Nc2n[nH]c(C)c2[N+](=O)[O-])c1	NPC1 promoter act 2.51µM, Rab9 promoter act 3.16µM, FLuc counter 15.1µM, SMN2 splice up inconclusive, ELG1 genotox 5.8µM
O=C(COc1ccccc1)Nc1ccccc1C(=O)OCc1cc(=O)n2nc(C3CC3)sc2n1	FLuc counter 21µM (no result: NPC1 promoter act, KinaseGlo FLuc, Rab9 promoter act, SMN2 splice up, ELG1 genotox)
Cn1c(=NC(=O)c2ccccc2[N+](=O)[O-])sc2cc(S(C)(=O)=O)ccc21	NPC1 promoter act 0.355µM, Rab9 promoter act 0.562µM, FLuc counter 0.536µM, SMN2 splice up 2.24µM, ELG1 genotox 8.2µM
COc1ccccc1CCNC(=O)Cn1ccc2cc(S(=O)(=O)N3CCCCC3)ccc21	none (no result: NPC1 promoter act, KinaseGlo FLuc, Rab9 promoter act, SMN2 splice up, ELG1 genotox)
COc1cccc(NC(=O)COC(=O)c2c(C)nn(-c3ccccc3)c2C)c1	FLuc counter 21.3µM (no result: KinaseGlo FLuc, SMN2 splice up)
COc1ccc(C(=O)Nc2nnc(C)s2)cc1	FLuc counter 13µM, SMN2 splice up 11µM (no result: NPC1 promoter act, KinaseGlo FLuc, Rab9 promoter act, ELG1 genotox)
COC(=O)c1c(-c2ccccc2)csc1N1C(=O)Nc2ccccc2N1O	NPC1 promoter act inconclusive, Rab9 promoter act 2.8µM, FLuc counter 4.8µM, SMN2 splice up inconclusive, ELG1 genotox inconclusive
CCCCCCCCCCCCCCCCCCOC[C@@H](O)COP(=O)([O-])OCC[N+](C)(C)C	none (no result: NPC1 promoter act, Rab9 promoter act, FLuc counter, ELG1 genotox)
CSc1n[nH]c(-c2ccc(C(F)(F)F)cc2)n1	NPC1 promoter act inconclusive, Rab9 promoter act inconclusive, FLuc counter 17µM, ELG1 genotox inconclusive (no result: KinaseGlo FLuc, SMN2 splice up)
COc1ccccc1CCNC(=O)Cc1c(C)c2c(cc(C)c3c(C)coc32)oc1=O	none (no result: NPC1 promoter act, KinaseGlo FLuc, Rab9 promoter act, ELG1 genotox)
c1ccc(-c2nnc(-c3ccccn3)s2)nc1	NPC1 promoter act 0.1µM, Rab9 promoter act 0.0891µM, FLuc counter 1.35µM, ELG1 genotox inconclusive (no result: KinaseGlo FLuc, SMN2 splice up)
CCN(CC)c1ccc(/C=N/NC(=O)c2cc(C)nc3ccccc23)cc1	FLuc counter inconclusive (no result: KinaseGlo FLuc, SMN2 splice up)
O=C(O)c1ccc2c3n(nc2c1)-c1ccc(Cl)cc1CO3	NPC1 promoter act inconclusive, Rab9 promoter act inconclusive, FLuc counter 1.9µM (no result: KinaseGlo FLuc, SMN2 splice up)
COCCn1c(C)cc(C(=O)CSc2nc3ccccc3c(=O)n2Cc2ccco2)c1C	NPC1 promoter act 3.2µM, Rab9 promoter act 1.3µM, FLuc counter 1.7µM, SMN2 splice up 7.1µM, ELG1 genotox inconclusive
CN(C)c1ccc(C(CNC(=O)c2ccc(C(C)(C)C)cc2)N2CCOCC2)cc1 (configuration not stated)	none (no result: NPC1 promoter act, KinaseGlo FLuc, Rab9 promoter act, SMN2 splice up, ELG1 genotox)
COc1cccc(CSc2nc3ccccc3[nH]2)c1	NPC1 promoter act 3.5µM, Rab9 promoter act 1µM, FLuc counter 4.3µM, SMN2 splice up 16µM, ELG1 genotox inconclusive
CCCCOc1ccc(C2=NC(c3ccncc3)=Nc3ccc(OCC)cc3N2)cc1	none (no result: NPC1 promoter act, KinaseGlo FLuc, Rab9 promoter act, ELG1 genotox)
CC1=C(C(=O)Nc2ccccc2)C(c2cccn2C)n2ncnc2N1 (configuration not stated)	none (no result: NPC1 promoter act, KinaseGlo FLuc, Rab9 promoter act, SMN2 splice up, ELG1 genotox)
Cc1ccc(NC(=O)c2c(C)nn(-c3ccccc3)c2Cl)cc1	FLuc counter 15.1µM
CCCc1ccc2oc(C(=O)N3CCC(N4CCCC(O)C4)CC3)c(C)c2c1 (configuration not stated)	none (no result: KinaseGlo FLuc, SMN2 splice up)
Cc1c(C(=O)Nc2ccc(C(=O)O)cc2)nnn1-c1ccccc1	FLuc counter 0.27µM (no result: NPC1 promoter act, KinaseGlo FLuc, Rab9 promoter act, SMN2 splice up, ELG1 genotox)
CS(=O)(=O)Nc1ccc(OCc2ccccc2)cc1	NPC1 promoter act inconclusive, Rab9 promoter act inconclusive, FLuc counter 13µM, SMN2 splice up inconclusive, ELG1 genotox 15µM
Cc1ccc(NC2=CC(=O)C(=O)c3ccccc32)cc1	FLuc counter 11µM, SMN2 splice up inconclusive
CCN(CC)C(=O)C1=C(C)Nc2nc3ccccc3n2C1c1ccc(Br)cc1 (configuration not stated)	none (no result: NPC1 promoter act, KinaseGlo FLuc, Rab9 promoter act, ELG1 genotox)
Cc1cccc(/C=N/NC(=O)c2ccc(F)cc2)n1	FLuc counter 12µM (no result: KinaseGlo FLuc, SMN2 splice up)
O=C(Nc1ccc2c(c1)OCO2)Nc1ccccc1F	NPC1 promoter act 0.45µM, Rab9 promoter act 0.5µM, FLuc counter 2.4µM, ELG1 genotox 0.92µM (no result: KinaseGlo FLuc, SMN2 splice up)
O=C1CCCc2cc(S(=O)(=O)N3CCCC(C(=O)Nc4ccc(F)c(Cl)c4)C3)ccc2N1 (configuration not stated)	none (no result: NPC1 promoter act, KinaseGlo FLuc, Rab9 promoter act, SMN2 splice up, ELG1 genotox)
O=C(CSc1nnc2scc(-c3ccc(Cl)cc3)n12)Nc1ccc(F)cc1	none (no result: NPC1 promoter act, KinaseGlo FLuc, Rab9 promoter act, ELG1 genotox)
CCOc1ccc(N(C)S(=O)(=O)c2c(C(=O)N3CCC(C)CC3)c(C)n(C)c2C)cc1	none (no result: NPC1 promoter act, KinaseGlo FLuc, Rab9 promoter act, SMN2 splice up, ELG1 genotox)
Cc1cccc(/C=N/NC(=O)c2cccc(NC(=O)c3ccccc3)c2)n1	FLuc counter 10.7µM (no result: KinaseGlo FLuc, SMN2 splice up)
CCc1nc(C)cn1S(=O)(=O)c1ccc(Cl)c(Cl)c1OC	none (no result: NPC1 promoter act, KinaseGlo FLuc, Rab9 promoter act, ELG1 genotox)
CCOC(=O)c1c(-c2ccc(C)cc2)csc1NC(=O)c1cc(=O)c2cc(C)cc(C)c2o1	none (no result: NPC1 promoter act, KinaseGlo FLuc, Rab9 promoter act, SMN2 splice up, ELG1 genotox)
CCN1CCN(C(=O)N[C@H](C(=O)N[C@@H]2C(=O)N3C(C(=O)O)=C(CSc4nnnn4C)CS[C@@H]23)c2ccc(O)cc2)C(=O)C1=O	none (no result: NPC1 promoter act, Rab9 promoter act, FLuc counter, ELG1 genotox)
COc1ccc(-c2nc(SCC(=O)Nc3ccc4c(c3)OCO4)c(-c3ccc(F)cc3)[nH]2)cc1OC	none (no result: NPC1 promoter act, KinaseGlo FLuc, Rab9 promoter act, ELG1 genotox)
CCCCCC(=O)N/N=C/c1ccc([N+](=O)[O-])o1	none (no result: KinaseGlo FLuc, SMN2 splice up, ELG1 genotox)
Cc1ccc(-c2ccc(CO)o2)cc1N	none
O=C(COc1ccc(OCc2ccccc2)cc1)NC1CCOC1=O (configuration not stated)	FLuc counter 21.3µM
O=C1COc2cc(S(=O)(=O)CCC(=O)N3CCN(c4cccc(Cl)c4)CC3)c(Cl)cc2N1	none (no result: NPC1 promoter act, KinaseGlo FLuc, Rab9 promoter act, SMN2 splice up, ELG1 genotox)
CCCCn1c(SCc2c(C)noc2C)nc2cc(S(N)(=O)=O)ccc21	SMN2 splice up inconclusive, ELG1 genotox 18µM

Screens from PubChem.
